Reference: PubChem BioAssay (NCI)
About 83,000 compounds went through this panel and 20% of them were active in at least one assay; those are over-represented in the sample as a whole.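 Assay: single dose, 48 h. Readout: percent growth (0 = no net growth; negative = cell death). Active: <10.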 Values without a mark were called inactive. Activity calls are given as the source filed them.

Test system: MDA-MB-468 breast
Assay: NCI-60 one-dose screen, 48 h (100 = growth as untreated, 0 = no growth, -100 = all killed)
Conditions: 10 µM unless noted

| SMILES | growth |
| --- | --- |
| COc1ccc(C2CC(=O)c3c(O)c(OC)c(OC)c(OC)c3O2)cc1O (stereo not drawn) | 8.92% (active) |
| O=C(NCCN1CCCCC1)n1cc(-c2ccncc2)c(-c2ccc(Cl)c(O)c2)n1 | 83.8% |
| NC(=O)CSc1nc(-c2ccc(F)cc2)cc(-c2ccco2)n1 | 71.7% |
| CCCCSC1=C(Cl)CN(c2ccc(Cl)cc2)C1=O | 77.9% |
| COC(=O)/C(CCC=C(C)C)=C1\[C@@H](OC(C)=O)C[C@@]2(C)[C@H]1C/C(=N/O)[C@H]1[C@@]3(C)CC/C(=N\O)[C@@H](C)[C@@H]3CC[C@@]12C | 96.8% |
| CN(C)CC1CCC(CN(C)C)C1=O (stereo not drawn) | 108% |
| COc1ccc2nc(-c3cc(-c4cc(OC)c(OC)c(OC)c4)n[nH]3)[nH]c2c1 | -8.59% (active) |
| COc1ccc2[nH]c(C(=O)OCc3ccc4c(Cl)cc(Cl)c(O)c4n3)cc2c1 | -83.1% (active) |
| CN(C)c1ccc(/C=C\c2ccnc3ccccc23)cc1 | 31.2% |
| CCOC(=O)C(Cc1ccccc1)n1c(O)c(/C=N/c2ncc(Cc3ccc(Cl)cc3Cl)s2)sc1=S (stereo not drawn) | -0.681% (active) |
| CN1CCN(CCC=C2c3ccccc3Sc3ccc(S(=O)(=O)N(C)C)cc32)CC1 | 21.1% |
| CC/C=C(\C)C(CCC)(CN=O)C(=O)OCC (stereo not drawn) | 113% |
| C=C(C)[C@@H]1CC[C@]2(C(=O)NCCNCCN)CC[C@]3(C)[C@H](CC[C@@H]4[C@@]5(C)C/C(=C/c6ccncc6)C(=O)C(C)(C)[C@@H]5CC[C@]43C)[C@@H]12 | 80.3% |
